This is a sample that favours compounds with a hit; in the whole collection about 2% have one here.
S1P2 agonist – S1P2 receptor agonists, primary screen, cell-based; activation, % at 4.5 µM; S1P2-expressing cell line, agonist reporter read-out; 97,000 compounds, 0.46% hits; in the data active = activation above about 16%
S1P2 blocker – human S1P2 receptor antagonists, primary screen, cell-based; Sphingosine 1-phosphate receptor 2 (Homo sapiens), O95136; cell-based S1P2 antagonist assay, inhibition at 5 uM; inhibition, % at 5 µM; 97,000 compounds, 0.21% hits; AID 736, 2007; in the data active = inhibition above about 45%;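 note: CRE beta-lactamase reporter cells expressing human S1P2 stimulated with S1P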
GALR2 agonist – GALR2 receptor agonists, primary screen, cell-based | Galanin receptor type 2 (Homo sapiens), O43603 | GALR2-expressing cells, agonist activation read-out | activation, % (concentration not given with the values) | 140,000 compounds, 0.48% hits | AID 803, 2007; in the data active = activation above about 5%, passing the limit was not always enough
Target sequence (O43603 whole entry, looked up): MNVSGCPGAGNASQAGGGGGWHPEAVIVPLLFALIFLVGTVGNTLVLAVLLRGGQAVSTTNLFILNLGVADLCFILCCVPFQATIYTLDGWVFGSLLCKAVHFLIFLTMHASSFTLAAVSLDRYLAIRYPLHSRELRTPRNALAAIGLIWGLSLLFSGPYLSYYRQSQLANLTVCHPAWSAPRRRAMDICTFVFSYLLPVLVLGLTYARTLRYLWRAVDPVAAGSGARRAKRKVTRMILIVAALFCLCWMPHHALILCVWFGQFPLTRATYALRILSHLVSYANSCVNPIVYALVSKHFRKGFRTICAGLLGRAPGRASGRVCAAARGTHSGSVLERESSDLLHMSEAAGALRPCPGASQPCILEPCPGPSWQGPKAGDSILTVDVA
PLAP activator – PLAP enzyme activators, biochemical, luminescence, HTS; activation fold at 20 µM; Alkaline phosphatase, placental type (Homo sapiens), P05187; 96,000 compounds, 1.2% hits; purified PLAP enzyme, luminescent substrate read-out; active compounds read high; in the data active = activation fold above about 2
GALR2 blocker – GALR2 antagonists in receptor-expressing cells, primary screen. 140,000 compounds, 0.39% hits. AID 828, 2007. antagonist mode. Galanin receptor type 2 (Homo sapiens), O43603. inhibition, % at 4 µM; in the data active = inhibition above about 27%;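 note: cells stimulated with galanin 1-16 at roughly its EC80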
Large screens that a line does not name were inactive.

CCn1cc(CNC(=O)c2cc(-c3cc(OC)ccc3OC)nc3ccccc23)c(C)n1	none (no result: S1P2 agonist, S1P2 blocker, PLAP activator)
COc1ccc(NC(=O)C(=O)N/N=C/c2cc(C)n(-c3cccc(Cl)c3Cl)c2C)c(OC)c1	PLAP activator 2
COCCn1c(=NC(C)=O)sc2cc([N+](=O)[O-])ccc21	GALR2 agonist 6.2 (no result: S1P2 agonist, S1P2 blocker, PLAP activator)
Cc1ccc(OCCN2CCN(c3ncnc4sc(C)c(C)c34)CC2)cc1	PLAP activator 2.2
CCOC(=O)CSc1nnc(CSc2nc3sc4c(c3c(=O)[nH]2)CCC4)n1-c1ccccc1	PLAP activator 2
COc1ccccc1NC(=S)NNC(=O)c1ccccc1Br	none (no result: S1P2 agonist, S1P2 blocker, PLAP activator)
O=c1cc(-c2ccccc2)[nH]c2nc3ccccc3n12	none
Cc1cc(C(F)(F)F)nn1CC(=O)NNC(=S)NCC(C)C	PLAP activator 2.6
O=C(Nc1ccc(F)c(F)c1)c1ccc(F)c(S(=O)(=O)N2CCOCC2)c1	none
O=C(Nc1cccc(O)c1)c1cnn2cccnc12	none
CC(=O)c1ccc(OCCn2cnc3ccccc32)cc1	none (no result: S1P2 agonist, S1P2 blocker, PLAP activator)
Cc1nn(-c2ccccc2)c2sc(C(=O)OCc3nnc(-c4ccccc4)o3)cc12	none
N#CCCN(C(=O)COC(=O)c1ccc(CNS(=O)(=O)c2ccc(F)c(Cl)c2)cc1)c1ccc(F)cc1	none (no result: S1P2 agonist, S1P2 blocker, PLAP activator)
CC1CCCCN1S(=O)(=O)c1ccc(C(=O)Nc2sccc2C(N)=O)cc1 (configuration not stated)	none
C/C(=N/NC(=O)c1cc2ccccc2cc1O)C1C(=O)c2ccccc2C1=O	none
CCn1c(C)nc2cc(C(=O)n3cc(C(=O)c4cc(F)ccc4O)cn3)ccc21	PLAP activator 2.1 (no result: S1P2 agonist, S1P2 blocker, GALR2 agonist, GALR2 blocker)
O=C(CN1CCC(NC(=O)Nc2ccccc2-c2ccccc2)CC1)NCc1ccco1	PLAP activator 2.2 (no result: S1P2 agonist, S1P2 blocker)
CC(C)(C)NC(=O)C(=O)NCCC1=CCCCC1	none (no result: S1P2 agonist, S1P2 blocker, PLAP activator)
COC(=O)c1ccc(N(C(=O)CNC(=O)c2ccco2)C(C(=O)NC2CCCC2)c2ccco2)cc1 (configuration not stated)	none (no result: PLAP activator)
CCc1ccc2[nH]c3nc(SCC(=O)NNC(=O)c4ccc(C(C)(C)C)cc4)nnc3c2c1	S1P2 agonist 17
CC1CCc2c(sc3nc(CN4CCOCC4)nc(NS(=O)(=O)c4cccc([N+](=O)[O-])c4)c23)C1 (configuration not stated)	PLAP activator 2.1
CCOC(=O)c1ccc(CSc2nnc(C)n2N)o1	none
CC(/C=N/n1c(-c2ccc(Cl)cc2)n[nH]c1=S)=C\c1ccco1	none (no result: S1P2 agonist, S1P2 blocker, PLAP activator)
CCS(=O)(=O)N1Cc2ccccc2CC1C(=O)Nc1nc2ccccc2[nH]1 (configuration not stated)	PLAP activator 2.4 (no result: S1P2 agonist, S1P2 blocker)
Cc1cccc(OCC(=O)NNC(=O)CSc2ncc(C#N)c(N)n2)c1	PLAP activator 2
O=C1CC(c2ccco2)CC(O)=C1C=Nc1cc(Cl)ccc1Cl (configuration not stated)	none (no result: S1P2 agonist, S1P2 blocker, PLAP activator)
CCc1cc(C(=O)Cc2nc3ccccc3[nH]2)c(O)cc1O	PLAP activator 2.3
N/C(=N\OC(=O)CCC1CCCC1)c1cccc([N+](=O)[O-])c1	none (no result: S1P2 agonist, S1P2 blocker, PLAP activator)
Cc1ccccc1-c1nc(CN2CCC(C(=O)NCCC3=CCCCC3)CC2)c(C)o1	PLAP activator 2.3
Fc1cccc(CSc2nc3ccncc3[nH]2)c1	none (no result: S1P2 agonist, S1P2 blocker, PLAP activator)
O=C(c1ccc(Cn2cc(Br)cn2)o1)N1N=C(C(F)F)CC1(O)C(F)F (configuration not stated)	PLAP activator 2
Cc1nn(CCC(=O)NNC(=S)Nc2ccc(F)cc2)c(C)c1[N+](=O)[O-]	none (no result: PLAP activator)
OCCn1c(CSc2nnc(-c3ccco3)n2-c2ccccc2)nc2ccc(Cl)cc21	S1P2 agonist 34
C=CCC(C#Cc1ccccc1)[N+](C)(C)CC=C (configuration not stated)	none
CCCCN1CCc2c([nH]c3c(C)cccc23)C1=O	none (no result: S1P2 agonist, S1P2 blocker)
CCOc1cc(S(=O)(=O)NCc2ccccn2)c(C)cc1C	PLAP activator 2.2
CCOC(=O)c1cnc(-n2nc(C)cc2C)nc1NC1CCCCC1	S1P2 blocker 91
O=C(N/N=C/c1c[nH]c2ccccc12)c1[nH]c2ccc(Br)cc2c1-c1ccccc1	GALR2 agonist 8.1 (no result: S1P2 agonist, S1P2 blocker, PLAP activator)
Cc1cc(NC(=O)c2c(F)cccc2Cl)n(-c2nc3ccccc3[nH]2)n1	PLAP activator 2.6
COc1ccc(-c2nc3ccccc3c(=O)n2CCOc2cccc(C)c2C)cc1	none (no result: S1P2 agonist, S1P2 blocker, PLAP activator)
Cc1ccc(-c2nn(-c3ccccc3)c3[nH]c(=O)c(CNCCN(C)C)cc23)cc1	PLAP activator 2.7 (no result: S1P2 agonist, S1P2 blocker, GALR2 agonist, GALR2 blocker)
Cn1ncc2c(NNC(=O)c3ccccc3Cl)ncnc21	none (no result: S1P2 agonist, S1P2 blocker, PLAP activator)
Cc1cc(C)n(-c2nc(Nc3ccccc3C(F)(F)F)nc(-n3nc(C)cc3C)n2)n1	S1P2 blocker 59 (no result: PLAP activator)
COCCCn1c(Cc2csc(Nc3cccc(Cl)c3)n2)nnc1SCC(=O)OC	PLAP activator 2
O=C(O)/C(=C/c1ccco1)NC(=O)c1ccccc1	none (no result: S1P2 agonist, S1P2 blocker, PLAP activator)
O=S(=O)(NCC1CCCO1)c1cc(Cl)ccc1Cl (configuration not stated)	none
COC(=O)c1c(N)n(CCCN2CCOCC2)c2nc3ccccc3nc12	none
CCOC(=O)N1CCC(NC(=O)C2CCN(C(=O)N3CCOc4ccccc43)CC2)CC1	PLAP activator 2.1
O=S(=O)(NCc1cn2ccccc2n1)c1cc(F)ccc1F	none (no result: PLAP activator)
COc1ccc(C2C(C(=O)OCC(=O)NC(C)(C)C)CCC(=O)N2c2ccc(C)cc2)cc1OC (configuration not stated)	none
Cc1ccc(NC2=C/C(=N/S(=O)(=O)c3cccs3)c3ccccc3C2=O)cc1	none (no result: S1P2 agonist, S1P2 blocker, PLAP activator)
CCCCCOC(=O)c1[nH]c2c(c1C)C(=O)CC(c1ccco1)C2 (configuration not stated)	GALR2 blocker 35 (no result: S1P2 agonist, S1P2 blocker, PLAP activator)
COc1ccc(CNC(=O)c2c(N)n(CCCN3CCOCC3)c3nc4ccccc4nc23)cc1	S1P2 agonist 39, GALR2 agonist 32
C/C(=N\NC(=O)c1ccccc1O)C1C(=O)c2ccccc2C1=O	PLAP activator 2.1
Cc1cc(C)n(-c2nc(NCC(C)O)c3c4c(sc3n2)CCCC4)n1 (configuration not stated)	GALR2 agonist 8.8
COc1ccc(CCNC(=O)C2CCN(Cc3nc(-c4ccccc4C)oc3C)CC2)cc1OC	PLAP activator 2.1
Cc1cc(C(F)(F)F)nn1CC(=O)NNC(=S)Nc1ccc(F)cc1	PLAP activator 2.8
CCOc1cc(CNCCc2ccc(S(N)(=O)=O)cc2)ccc1OCc1ccc(Cl)cc1	S1P2 blocker 61
CC(NC(=O)Nn1cnnc1)(C(F)(F)F)C(F)(F)F	none
CCC(=O)Nc1nc2ccc(NC(C)=O)cc2s1	none
Cc1nc(SCC(=O)c2cccc([N+](=O)[O-])c2)n[nH]1	none
Cc1ccc(Nc2nc(N3CCN(C)CC3)nc(N)c2[N+](=O)[O-])cc1C	none (no result: S1P2 agonist, S1P2 blocker, PLAP activator)
Cc1ccc(-c2cc(C(F)(F)F)c(C#N)c(SCCC#N)n2)o1	S1P2 agonist 17
Cc1ccc(C)c(NC(=S)NNC(=O)c2ccco2)c1	PLAP activator 2.5
Cc1nc2scc(-c3cccs3)c2c(=O)[nH]1	none
